Compound activity deposited in PubChem by National Center for Advancing Translational Sciences (NCATS).
Compounds with a hit are over-represented: about 10% of the library has one in this group of screens.
G9a inh: qHTS Assay for Inhibitors of Histone Lysine Methyltransferase G9a. Histone-lysine N-methyltransferase EHMT2 (Homo sapiens), Q96KQ7. G9a H3K9 monomethylation, AlphaScreen, 2 h. Potency, µM (titrated, usually from 102 µM), inactives show at the top dose activity, negative = inhibition, hits mostly inhibitors. 350,000 tested, 8.8% active. AID 504332, 2011; also: potency is read from the fitted curve at half-maximal effect; % is scaled to controls: 0 for no effect and ±100 for the full control effect; nearly all actives have a fitted effect of over 75% in size
Target sequence (Q96KQ7 913-1193 limits assumed): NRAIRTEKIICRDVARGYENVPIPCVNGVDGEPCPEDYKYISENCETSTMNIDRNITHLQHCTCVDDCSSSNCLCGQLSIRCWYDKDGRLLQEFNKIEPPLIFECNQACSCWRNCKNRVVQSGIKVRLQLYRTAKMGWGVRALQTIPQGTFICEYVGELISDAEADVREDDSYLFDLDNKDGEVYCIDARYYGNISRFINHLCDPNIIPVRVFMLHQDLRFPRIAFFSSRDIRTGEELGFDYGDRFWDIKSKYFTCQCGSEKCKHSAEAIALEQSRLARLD
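Step 1: enzyme (final 20 nM) with compound, 15 min RT. Step 2: substrate peptide 500 nM and SAM 20 uM, 2 h RT. Step 3: anti-H3K9me1 antibody and AlphaScreen beads, 10 min, then plate read.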
Six1-Eya2 blk: qHTS Assay for Inhibitors of the Six1/Eya2 Interaction | AID 651725, 2012 | AlphaScreen GST-Six1/His-Eya2 binding, biochemical; active compounds read low | 360,000 tested, 0.56% active | activity change, % (concentration not given with the values) | Homeobox protein SIX1 (Homo sapiens) + Protein phosphatase EYA2 (Homo sapiens), …; in the data active = activity change below about -65%; inconclusive = mostly about -30% to -63%; also: % is scaled to controls: 0 for no effect and ±100 for the full control effect
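AlphaScreen with GST-Six1 and His-Eya2 (5X mix: 250 nM and 500 nM), glutathione donor and nickel acceptor beads; buffer 50 mM Tris pH 8.0, 300 mM NaCl, 1 mM TCEP; 1 h at 37 C in the dark.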
BAZ2B inh: qHTS Assay for Inhibitors of BAZ2B; AlphaScreen BAZ2B-H3K14Ac peptide displacement; Potency, µM (series often up to 114 µM), for inactives: top-dose activity change, negative = inhibition, actives largely listed as inhibitors; 360,000 tested, 4.4% active; also: potency is read from the fitted curve at half-maximal effect; % is scaled to controls: 0 for no effect and ±100 for the full control effect; nearly all actives have a fitted effect of over 60% in size
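BAZ2B (50 nM) with biotin-H3(5-23)K14Ac peptide (50 nM) in PBS pH 7.4, 0.01% Tween-20, preformed 30 min, then compound 30 min at room temperature; top concentration 110uM. AlphaScreen streptavidin donor/nickel chelate acceptor beads (10 ug/mL final), 20 min dark, signal read.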
JMJD2A Tudor inh: qHTS Assay for Inhibitors of JMJD2A-Tudor Domain; Lysine-specific demethylase 4A (Homo sapiens), O75164; AlphaScreen JMJD2A-Tudor / H3K4me3 peptide binding; Potency, µM (doses to about 114 µM), without a hit: at the highest dose activity change, negative = inhibition, actives largely listed as inhibitors; 390,000 tested, 4.4% active; AID 504339, 2011; also: potency is read from the fitted curve at half-maximal effect; % is scaled to controls: 0 for no effect and ±100 for the full control effect; nearly all actives have a fitted effect of over 50% in size
CtBP-E1A blk: qHTS Assay for Inhibitors of the CtBP/E1A Interaction. CtBP / adenovirus E1A interaction (AlphaScreen). AlphaScreen GST-E1A/His-CtBP binding, 1536-well; active compounds read low. activity change, % (test concentration not listed). 340,000 tested, 0.49% active. AID 651724, 2012; in the data active = activity change below about -65%; inconclusive = mostly about -30% to -63%; also: % is scaled to controls: 0 for no effect and ±100 for the full control effect
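Protein mix (5X: 125 nM each GST-E1A, His-CtBP) was incubated with pinned compound 2 h at 37 deg C in dark, in 50 mM Tris pH 8.0 buffer with 300 mM NaCl. Glutathione donor and nickel acceptor beads followed; AlphaScreen signal read after 1 h.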
HP1b binding inh: HTS for Inhibitors of HP1-beta Chromodomain Interactions with Methylated Histone Tails; Chromobox protein homolog 1 (Homo sapiens), P83916; AlphaScreen HP1-beta / biotin-H3K9me3 peptide binding; Potency, µM (doses to about 114 µM), without a hit: at the top dose activity change, negative = inhibition, usual class: inhibitors; 390,000 tested, 0.56% active; AID 540317, 2011; also: potency is read from the fitted curve at half-maximal effect; nearly all actives have a fitted effect of over 70% in size
Target sequence (P83916 whole entry, looked up): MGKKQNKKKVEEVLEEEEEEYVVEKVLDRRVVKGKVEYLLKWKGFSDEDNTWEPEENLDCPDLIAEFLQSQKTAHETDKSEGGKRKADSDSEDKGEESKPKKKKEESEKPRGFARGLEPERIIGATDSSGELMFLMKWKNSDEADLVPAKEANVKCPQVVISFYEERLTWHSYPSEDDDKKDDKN
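AlphaScreen: HP1-beta (50 nM) preformed 30 min with biotin-H3(1-18)K9me3 peptide (50 nM) in PBS pH 7.4, 0.01% Tween-20. Compound added for 30 min at RT, then streptavidin donor/nickel chelate acceptor beads (10 ug/mL) for 30 min.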
* hit, by the source's call; u = inconclusive; x = not tested or not shown; ! = not active in a repeat; [ ] = dose if it differs, or a comment. Unless noted, calls follow the shape of the dose curve; as a rule, active = well fitted inhibition curve with a large enough effect; inconclusive = small, poorly fitted or top-dose-only effect; inactive = no such curve, though single readings can be large or run the other way.

SMILES | G9a inh | Six1-Eya2 blk | BAZ2B inh | JMJD2A Tudor inh | CtBP-E1A blk | HP1b binding inh
S=C(Nc1ccccc1)c1nc2ccccc2s1 | u | -13 | -38% | 40µM* | x | u
CCC1=NN(S(=O)(=O)c2ccc(C)cc2)C(O)(C(F)(F)F)C1 (stereo not given) | 40µM* | -1 | -11% | 5% | 7 | 51%
[O-]/C(=C(\C(=S)Nc1ccc(SC(F)F)cc1)[n+]1cccc(CO)c1)c1ccc(Cl)s1 | 25µM* | -13 | 32µM* | u | -9 | -13%
CC1CN(c2c3c(nc4ncnn24)CCCC3)CC(C)O1 (stereo not given) | 3.2µM* | 21 | 2% | -10% | 0 | 37%
O=S(=O)(c1ccc(F)cc1)N1CCN(CC2CC3C=CC2C3)CC1 (stereo not given) | 22µM* | -2 | 50µM* | 11µM* | 8 | u
O=C(NCc1cccc(F)c1)C1CCCN(C(=O)N2CCOc3ccccc32)C1 (stereo not given) | -2%[59 µM] | x | -2% | -19% | x | 17%
Nc1ccc2[nH]c(=S)[nH]c2c1 | x | 1 | x | -5% | 3 | 4%[57 µM]
Cc1ccn2c(C(=O)N/N=C\c3cccs3)c(C)nc2c1 | u | -8 | 6% | -18% | -6 | 32%
CCC(CC)c1nn2c(=O)cc(COc3ccc(NC(=O)c4ccccc4Cl)cc3)nc2s1 | -4%[59 µM] | x | -3% | 6% | x | 54%
Cc1ccc(OCc2cc(=O)n3c(-c4ccccc4)csc3n2)cc1 | 5%[59 µM] | x | 5% | u | x | 29%
CCC1CCC2(C1)N=C(Nc1nc3ccccc3o1)NC1=C2C(=O)CCC1 (stereo not given) | x | x | x | -35% | x | x
Cc1ccc(-n2nc(C)c3c(C)cc(=O)n(CC(=O)Nc4ccc(Br)cc4F)c32)cc1 | 10%[59 µM] | x | 0% | 0% | x | 25%
CCOC(=O)c1c(NC(=O)c2cc(-c3cccc(Cl)c3)on2)sc(C)c1C | 13µM* | x | -1% | 6% | x | 9%
Cc1ccc(NC(=O)CCNC(=O)c2ccc(Br)cc2)cc1S(=O)(=O)N1CCCCCC1 | 50µM* | -7 | 1% | -18% | 8 | 6%
NC(C(=O)O)C(c1ccccc1)C(F)F (stereo not given) | 11µM* | -10 | -31% | 50µM* | 0 | -1%
Cc1cccc(C(=O)NCCNC(=O)c2cccc(C)c2)c1 | 13%[59 µM] | 5 | -5% | -8% | -2 | 64%
Cc1cccc(C(=O)NCC(=O)OCc2cc(=O)n3nc(C4CC4)sc3n2)c1 | 17%[59 µM] | x | -17% | -4% | x | 69%
O=C(O)c1ccccc1Nc1ccc(OC(F)F)cc1 | -7% | 0 | u | -12% | 3 | 20%
O=C(COC(=O)c1cccc(S(=O)(=O)N2CCc3ccccc3C2)c1)NCc1ccco1 | u | -4 | 50µM* | 4% | -2 | 26%
CC(C)N=c1scc(-c2ccco2)n1/N=C/c1ccc(O)c(O)c1 | u | u | 32µM* | 40µM* | u | u
c1ccc(-c2csc(Nc3ccccn3)n2)cc1 | -7% | -3 | -36% | -29% | -14 | 13%
Cc1cc(N2CCN(C)CC2)nc2ccc(NC(=S)N3CCN(c4ccc(F)cc4)CC3)cc12 | -20%[59 µM] | -1 | -31% | -24%[11.4 µM] | -19 | 14%
CC1=C(C(=O)Nc2ccccc2C)C(c2cccs2)n2nc(SCc3ccccc3)nc2N1 (stereo not given) | 2%[59 µM] | x | -18% | -5% | x | 34%
CC(=O)Nc1ccc(NC(=O)CCCCCN2C(=O)c3ccccc3C2=O)cc1 | -2%[59 µM] | -5 | -3% | -3% | 2 | 26%
O=C(Cc1ccccc1)N/N=C/c1cc2c(cc1Cl)OCO2 | 4%[59 µM] | -12 | 2% | -15% | -5 | 24%
SMILES | G9a inh | Six1-Eya2 blk | BAZ2B inh | JMJD2A Tudor inh | CtBP-E1A blk | HP1b binding inh
O=C(NCCc1ccccc1)/C(=C/c1ccco1)c1ccccc1 | 10µM* | 1 | u | -33% | 3 | -18%
CC1CCC(C(=O)NC(C(=O)OCC(=O)c2ccccc2)C(C)C)CC1 (stereo not given) | 1%[59 µM] | x | 1% | -6% | x | 42%
CCN1C(=O)C(CC(=O)Nc2ccc(OC)cc2)N(CCCN2CCN(c3ccc(OC)cc3)CC2)C1=S (stereo not given) | u | -28 | 32µM* | 50µM* | u | -10%
c1ccc(COc2ccc(OCCN3CCCC3)cc2)cc1 | u | 1 | -12% | u | -11 | 1%
COc1cccc(-n2c(-c3ccc(C)cc3)cc3c2CC(C)(C)CC3=O)c1 | u | x | 11µM* | u | x | 10%
CC(=O)NC(c1ccc(C)cc1)c1cc([N+](=O)[O-])c2cccnc2c1O (stereo not given) | 35µM* | -90* | 4.5µM* | 14µM* | -93* | -21%
CCN(CC(=O)Nc1ccccc1C(F)(F)F)C(=O)c1cc(-c2cccs2)nn1-c1ccccc1 | x | 14 | 0% | -14% | -1 | 16%
CCC1Oc2ccc(C)cc2N(CC(=O)NCc2ccc(OC)cc2)C1=O (stereo not given) | -4%[59 µM] | x | -3% | -5% | x | 15%
COc1cc(OC)c(-c2nn3c(-c4ccco4)nnc3s2)cc1OC | 45µM* | u | -8% | -33% | u | -22%
CCOc1ccc(CN2C(=O)c3ccccc3Sc3ccc(C(=O)NCc4ccc5c(c4)OCO5)cc32)cc1 | -1%[59 µM] | x | x | -9% | x | 22%
CCc1ccc(N(CC)C(=O)c2sc3nc4n(c(=O)c3c2C)CCCC4)cc1 | 16µM* | x | 25µM* | 79µM* | x | 25%
CCc1nnc(NS(=O)(=O)c2ccc(N/C=C\C(=O)c3ccc(C)cc3)cc2)s1 | -32%[59 µM] | -17 | u | u | -11 | 19%
CCCOc1cccc(C(=O)Nc2cccc(-c3nc4ncccc4o3)c2C)c1 | 8%[59 µM] | x | 6% | 4% | x | -5%
CCOc1ccccc1NC(=O)C(=O)/C=C(\O)c1cc(OC)ccc1OC | u | 0 | 9% | 20µM* | 1 | -15%
COc1ccc(-n2c(CNC(=O)COc3ccc(Cl)cc3)n[nH]c2=S)cc1 | 2.5µM* | -2 | -6% | 13µM* | 17 | -6%
Cc1ccc(NC(=O)Cn2cccc2)cc1C | u | -8 | u | -24% | 1 | 10%
COc1cc(CNC2CCCC2)cc(OC)c1OC | -1%[12.7 µM] | 3 | 3% | -14% | -15 | 15%
Cn1nnnc1SCCNC(=O)C1CCC(=O)N(CCc2cccc(F)c2)C1 (stereo not given) | 0.16µM* | 9 | 4% | 11% | x | 29%
CCOc1ccccc1C(=O)Nc1nn[nH]n1 | 25µM* | -12 | 50µM* | 56µM* | -1 | u
